Compound activity deposited in PubChem by several laboratories.
SRC2 inh: inhibits human steroid receptor coactivator 2; Q15596; hit rate 0.17% among 370,000; HEK293 GAL4-SRC2 luciferase reporter, luminescence; inhibition, % at 9 µM;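 active = inhibition above the mean inhibition of all tested compounds plus 3 SD, set per campaign, cut at about 52% in these data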
SRC1 inh: human NCOA1 inhibition; Q15788; HEK293 GAL4-SRC1 luciferase reporter, luminescence; inhibition, % at 3.6 µM; hit rate 0.12% among 360,000; AID 588354;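 active = inhibition above the campaign mean plus 3 SD, with each screening campaign given its own cutoff, cut at about 60% in these data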
Gli-Sufu block: Gli-Sufu pathway antagonism | inhibition, % at 5 µM | AID 588413 | Sufu-KO-LIGHT fibroblasts, Gli luciferase reporter luminescence | hit rate 0.74% among 340,000;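 active = inhibition above about 55%, limit read from the data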
COUP-TFII inh: blocks human COUP-TFII nuclear receptor | HEK293T NGFI-A luciferase reporter, luminescence | hit rate 0.7% among 370,000 | inhibition, % at 8.6 µM;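 active = inhibition above a per-plate cutoff, mean inhibition of test wells between control levels plus 3 SD, cut at about 38% in these data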;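 also: cells cotransfected with COUP-TFII expression vector driving the NGFI-A reporter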
Target sequence (P24468 whole entry, looked up): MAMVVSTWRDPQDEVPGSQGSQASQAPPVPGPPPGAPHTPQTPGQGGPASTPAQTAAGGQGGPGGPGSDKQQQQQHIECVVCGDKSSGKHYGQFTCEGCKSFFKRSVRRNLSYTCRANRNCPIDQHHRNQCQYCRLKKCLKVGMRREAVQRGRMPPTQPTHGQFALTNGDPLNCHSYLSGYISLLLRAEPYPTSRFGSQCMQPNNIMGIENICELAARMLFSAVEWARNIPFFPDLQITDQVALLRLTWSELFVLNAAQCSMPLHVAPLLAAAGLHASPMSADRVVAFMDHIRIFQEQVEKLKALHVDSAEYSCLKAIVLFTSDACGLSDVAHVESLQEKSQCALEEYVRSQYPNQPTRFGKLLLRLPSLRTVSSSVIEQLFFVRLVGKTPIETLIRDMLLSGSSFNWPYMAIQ
LRH-1 inv ag: suppresses constitutive activity of human LRH-1; inhibition, % at 3.6 µM; O00482; HEK293T StAR-luciferase reporter, LRH-1 transfected, 24 h; AID 602396; hit rate 0.13% among 360,000;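 active = inhibition above the mean inhibition of all tested compounds plus 3 SD, cut at about 73% in these data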
NCOA3 inh: inhibitors of human steroid receptor coactivator 3 (SRC3); inhibition, % at 3.6 µM; HEK293 GAL4-SRC3 luciferase reporter, luminescence; hit rate 0.17% among 360,000;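 active = inhibition above a per-campaign cutoff, the mean of all compounds plus 3 SD, cut at about 60% in these data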;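 also: higher means less SRC3-driven luciferase light from the GAL4 reporter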
Gal4-VP16 ctr: VP16 inhibition counter-screen for COUP-TFII; shares compounds with COUP-TFII inh; HEK293 Gal4-VP16 luciferase reporter, luminescence; inhibition, % at 8.5 µM; hit rate 25% among 2,500; AID 687007; in the data active = inhibition above about 13%
NR2F2 inh conf: confirmation of human COUP-TFII (NR2F2) inhibitors | AID 687008 | hit rate 45% among 2,500 | shares compounds with COUP-TFII inh | inhibition, % at 8.5 µM | HEK293 NGFI-A luciferase reporter, luminescence;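 active = mean inhibition over three repeats above a set limit taken from the earlier primary screen, cut at about 38% in these data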
A number is an active result; 0 = inactive; - = no result shown. Shown are actives, neighbours in structure and some others; about 1.3% of the full set was active somewhere.

SMILES | SRC2 inh | SRC1 inh | Gli-Sufu block | COUP-TFII inh | LRH-1 inv ag | NCOA3 inh | Gal4-VP16 ctr | NR2F2 inh conf
CC(=O)N1c2ccc(S(=O)(=O)N3CCC(C(=O)Nc4cccc(C)n4)CC3)cc2CC1C (stereo unspecified) | 0 | 0 | 0 | 54 | 0 | 0 | 0 | 54
O=C(COc1ccc(Br)cc1)Nc1ccncc1 | 0 | 0 | 0 | 0 | 0 | 0 | - | -
CCCOc1ccc(OCCN2CCCC(C)C2)cc1 (stereo unspecified) | 0 | 0 | 0 | 0 | 0 | 0 | - | -
O=C(c1ccncc1)c1ccc(N2CCN(C3CC(=O)N(Cc4cccs4)C3=O)CC2)cc1 (stereo unspecified) | 0 | 0 | 0 | 38 | 0 | 0 | 0 | 0
CCOC(=O)N1CCN(C(=O)c2ccc3c(c2)N(CC)CCS3)CC1 | 0 | 0 | 0 | 0 | 0 | 0 | - | -
CCn1c(NCc2ccco2)nc2c1c(=O)n(C)c(=O)n2C | 0 | 0 | 0 | 0 | 0 | 0 | - | -
Cc1[nH]c2ccccc2c1/C=N/Nc1nncn1N | 0 | 0 | 0 | 92 | 0 | 0 | 0 | 0
Cc1cc(C)cc(Nc2nc3ccccc3c(=O)[nH]2)c1 | 0 | 0 | 0 | 0 | 0 | 0 | - | -
Cc1c(CCC(=O)NCCCCCC(=O)O)c(=O)oc2c(C)c3oc4c(c3cc12)CCCC4 | 0 | 0 | 0 | 0 | 0 | 0 | - | -
COc1ccc(/C=C/c2c([N+](=O)[O-])c(=O)n(C)c(=O)n2C)c(OC)c1 | 0 | 0 | 0 | 0 | 0 | 0 | - | -
COc1cccc(NC(=O)N2CC[C@@H]3[C@H]2c2cc(-c4cccc(C#N)c4)ccc2N(C)[C@@H]3CO)c1 | 0 | - | - | 0 | - | - | - | -
CCOC(=O)Cc1csc(NC(=O)/C=C/c2cccc(Br)c2)n1 | 0 | 0 | 0 | 58 | 0 | 0 | 0 | 0
COc1ccc(NC(=O)CSc2ncccc2C(=O)OC(C)C)cc1OC | 0 | 0 | 0 | 58 | 0 | 0 | 0 | 0
COc1cc(/C=C/C(=O)Nc2ccc(OC)c(S(=O)(=O)N3CCOCC3)c2)ccc1OC(F)F | 0 | 0 | 0 | 38 | 0 | 0 | 13 | 0
COc1ccc(/C=C2/SC(=S)N(CCCC(=O)Nc3ccccc3C(=O)O)C2=O)cc1 | 66.3 | 0 | 0 | 52.3 | 0 | 0 | 42.5 | 0
COc1ccc(C[C@H](N)C(=O)N[C@H]2[C@@H](O)[C@H](n3cnc4c(N(C)C)ncnc43)O[C@@H]2CO)cc1 | 86 | 94 | 90 | 99 | 102 | 95 | 48 | 97
O=C(Nc1cnn(Cc2ccc(Cl)cc2)c1)c1ccc([N+](=O)[O-])cc1 | 0 | 0 | 0 | 0 | 0 | 0 | - | -
COc1cccc2c1C(=O)c1c(O)c3c(c(O)c1C2=O)C[C@](O)(C(C)=O)C[C@H]3O[C@@H]1C[C@@H](N)[C@@H](O)[C@@H](C)O1 | 0 | 0 | 56 | 55 | 99 | 0 | 36 | 47
CC(C)(C)c1ccc(OCCC(=O)Nc2cccc(S(=O)(=O)NC3=NCCCCC3)c2)cc1 | 0 | 0 | 0 | 40 | 0 | 0 | 0 | 0
O=[N+]([O-])c1ccc(N2CCN(c3ccc([N+](=O)[O-])cc3CO)CC2)c(CO)c1 | 0 | 0 | 0 | 60 | 0 | 0 | 0 | 0
CC(Sc1nnc2c(n1)[nH]c1ccccc12)C(=O)N(C)C1CCCCC1 (stereo unspecified) | 0 | 0 | 0 | 44 | 0 | 0 | 0 | 0
Cc1cc(C2=NNC(=NC3CC3)SC2)c(C)n1-c1ccccc1 | 80 | 84 | 91 | 52 | 77 | 86 | 71 | 106
N#C/C(=N/Nc1ccc(OC(F)(F)F)cc1)C(N)=S | 0 | 0 | 61 | 38 | 0 | 0 | 0 | 0
CO[C@H]([C@H](C)/C=C/N(C)C=O)[C@@H](C)C(O)CC[C@H](C)[C@H](O)[C@H](C)[C@H]1OC(=O)/C=C/C(C)=C/C[C@H](O)C[C@@H]2C=CC[C@@H](C[C@H](OC)[C@@]3(CO3)[C@@H](OC)C[C@@H](OC)[C@@H]1C)O2 (stereo partly specified) | - | - | - | 0 | - | - | - | -
Cc1ccccc1CN1CCCCC(NC(=O)c2cccc(C(F)(F)F)c2)C1=O (stereo unspecified) | 0 | - | - | 0 | - | - | - | -
SMILES | SRC2 inh | SRC1 inh | Gli-Sufu block | COUP-TFII inh | LRH-1 inv ag | NCOA3 inh | Gal4-VP16 ctr | NR2F2 inh conf
O=C(NCCc1cccc(F)c1)c1cc2ccccn2n1 | 0 | - | - | 0 | - | - | - | -
Cc1oc(-c2ccc(Cl)cc2)nc1CN1CCCC(C(=O)NCc2cccnc2)C1 (stereo unspecified) | 0 | 0 | 0 | 52.2 | 0 | 0 | 0 | 46.3
CCN(C(=O)[C@@H](C)[C@@H](O)c1ccc2ccccc2c1)c1ccccc1 | 0 | - | - | 0 | - | - | - | -
Cc1c(CCC(=O)NCCCC(=O)O)c(=O)oc2cc3oc4c(c3cc12)CCCC4 | 63 | 0 | 0 | 49 | 0 | 0 | 35 | 0
C=C1C(=O)[C@]23C[C@H]1CC[C@H]2[C@]1(C)CCC[C@@](C)(C(=O)OC)[C@H]1C[C@@H]3O | 84 | - | - | 94 | - | - | 71 | 60
COc1ccc2c(c1)sc1nc(-c3ccccc3)cn12 | 61 | 0 | 0 | 47 | 0 | 0 | 47 | 40
CCOc1ccc(Nc2nc(NCC3CCCO3)c3ccccc3n2)cc1 (stereo unspecified) | 0 | 0 | 71 | 60 | 0 | 0 | 0 | 43
COC(=O)[C@]12C[C@H](CC(=O)N3CCOCC3)C(=O)N(CCC3=CCCCC3)C1=C[C@H](C(C)C)O[C@@H]2C1CC1 | 0 | - | - | 0 | - | - | - | -
O=C(CCc1ccccc1)N[C@H]1/C(=N/O)CCC[C@]12C(=O)N(Cc1ccccc1)c1ccccc12 | 0 | - | - | 0 | - | - | - | -
COc1ccc(S[C@]2(C(=O)N3CCN(c4ncccn4)CC3)CC(=O)N(C(=O)CCc3ccccc3)[C@@H]2c2ccc(OC)cc2)cc1 | 0 | - | - | 0 | - | - | - | -
Cc1cc(C(=O)Nc2cnc3ccccc3c2)ccc1[N+](=O)[O-] | 0 | 0 | 0 | 0 | 0 | 0 | - | -
CN(C)S(=O)(=O)c1cccc(NC(=O)c2cccc(S(=O)(=O)N3CCc4ccccc43)c2)c1 | 0 | 0 | 0 | 42 | 0 | 0 | 0 | 0
O=c1c2ccccc2cnn1-c1nc2ccccc2[nH]1 | 83 | 70 | 81 | 96 | 0 | 65 | 53 | 70
Nc1ccc(-c2nc3ccc(C(=O)O)cc3s2)cc1 | 0 | 0 | 0 | 42 | 0 | 0 | 0 | 0
COc1cccc(CN(C)C(=O)CNC(=O)c2ccc(-c3ccccc3)cc2)c1OC | 0 | 0 | 0 | 58 | 0 | 0 | 0 | 47
Cc1ccc(OCC(=O)Nc2ccncc2)cc1C | 0 | 0 | - | 0 | 0 | 0 | - | -
NNc1ccc2c(C(F)(F)F)cc(C(F)(F)F)nc2n1 | 0 | 0 | 0 | 0 | 0 | 0 | - | -
C[C@@H]1OCN(C)[C@H]2C[C@H]3c4[nH]c5cccc(-c6ccc7c(c6)OCO7)c5c4CCN3C[C@@H]12 | 0 | - | - | 0 | - | - | - | -
O=C(Nc1cccc(S(=O)(=O)Nc2ccccc2Cl)c1)c1ccc(Cl)nc1 | 0 | 0 | 0 | 47.5 | 0 | 0 | 0 | 40.0
CCC(=NC(C)c1ccccc1)c1c(O)n(C)c(=O)n(C)c1=O (stereo unspecified) | 0 | 0 | 0 | 56 | 0 | 0 | 0 | 0
CCOC(=O)[C@@H]1c2[nH]c3ccccc3c2C[C@@]2(C(=O)OC)C=CCN12 | 0 | - | - | 0 | - | - | - | -
COc1cccc(CC(=O)NC2CCCN(Cc3ccc(Cl)cc3)C2)c1 (stereo unspecified) | 0 | 0 | 0 | 0 | 0 | 0 | - | -
CC1CCC(C(C)C)C(OCC(O)CN2CCCC(C)C2)C1 (stereo unspecified) | 0 | 0 | 0 | 0 | 0 | 0 | - | -
COc1cc(C)c(Br)cc1S(=O)(=O)NCc1ccncc1 | 0 | 0 | 0 | 57 | 0 | 0 | 0 | 0
S=c1[nH]nc(-c2n[nH]c3c2CCC3)n1N=Cc1ccc(OCc2ccccc2)cc1 | 0 | - | - | 0 | - | - | - | -
